Test systems include T-47D breast; BT-549 breast; MDA-MB-435 melanoma; SW-620 colon; MCF7 breast; HCT-116 colon; HCC-2998 colon; KM12 colon.
What all share (test): NCI-60 one-dose screen, 48 h (100 = growth as untreated, 0 = no growth, -100 = all killed)
Conditions in all cases: 10 µM unless noted

Compounds without any hit were thinned out: in the full panel of roughly 83,000, 20% have a hit.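 Cell lines were cultured in 96-well plates, exposed to a single compound concentration, and assessed for percent growth 48 hours later.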 A number with no mark means an inactive call. Active and inactive are the calls of the source. Rule for the calls: active = growth percent below 10; inactive = the rest.

Turning to `COc1ccc(/C=C/C(=O)c2ccc(Nc3ccnc4cc(Cl)ccc34)cc2)cc1`, the growth is 83.1% in the assay with T-47D breast; 101% in the assay on BT-549 breast; 85.6% with MDA-MB-435 melanoma; 93.7% in the assay on SW-620 colon; 76.2% in the assay with MCF7 breast; 34% in the assay on HCT-116 colon. For the same compound, the figures for the growth with HCC-2998 colon and in the assay with KM12 colon were 58.7% and 154%, respectively.
For the compound `[O-]/[N+](=C\c1ccc(-n2cc(Cc3ccccc3Cc3cn(-c4ccc(/C=[N+](/[O-])c5ccccc5)cc4)nn3)nn2)cc1)c1ccccc1`, the growth is 93.8% in the assay on T-47D breast; 83.3% with BT-549 breast; 109% in the assay on MDA-MB-435 melanoma; 102% with SW-620 colon; 90.6% with MCF7 breast; 91.2% in the assay with HCT-116 colon. Further, the figures for the growth in the assay on HCC-2998 colon and with KM12 colon were 104% and 98.8%, respectively.
For `CCC(C)(C)C(=O)O[C@H]1C[C@@H](C)C=C2C=C[C@H](C)[C@H](CC[C@@H]3CC(SCCN)CC(=O)O3)[C@H]21` (stereo not given in full), the growth in the assay with T-47D breast was 89.8%; in the assay with BT-549 breast, 78.7%; in the assay with MDA-MB-435 melanoma it was 93.3%; in the assay on SW-620 colon, 81.8%; with MCF7 breast, 79.9%; in the assay on HCT-116 colon it was 37.5%. For the same compound, the growth is 73.6% in the assay on HCC-2998 colon and 88.2% in the assay with KM12 colon.
As for `O=C(N(c1ccccc1)c1ccccc1)n1cc(I)c2nc(Cl)nc(Cl)c21`, the growth in the assay on T-47D breast was 61.2%; in the assay with BT-549 breast, 47.4%; with MDA-MB-435 melanoma it was 37.4%; in the assay on SW-620 colon, 26%; in the assay with MCF7 breast it was 25.5%; in the assay with HCT-116 colon, 25.7%. Moreover, the figures for the growth with HCC-2998 colon and with KM12 colon were 93.3% and 44.1%, respectively.
Consider `CC(=O)N1N=C(c2ccc(Nc3nc(Nc4ccccc4)nc(Nc4ccccc4)n3)cc2)CC1c1ccccc1` (stereo not given), for which the growth is 46.5% in the assay with T-47D breast; 87.2% in the assay on BT-549 breast; 101% with MDA-MB-435 melanoma; 99% in the assay on SW-620 colon; 67.5% in the assay with MCF7 breast; 77.1% in the assay on HCT-116 colon. The growth is 99.2% with HCC-2998 colon and 89.6% with KM12 colon.
As for `COC(=O)Nc1nc2ccc(S(=O)c3ccccc3)cc2[nH]1` (stereo not given), the growth is 89.1% in the assay on T-47D breast; 77.9% in the assay with BT-549 breast; -33.4% (active) with MDA-MB-435 melanoma; 27.2% in the assay on SW-620 colon; 44.1% in the assay with MCF7 breast; 39.4% with HCT-116 colon. Moreover, the growth with HCC-2998 colon was 74.1%; in the assay with KM12 colon, 31.6%.
As to `COc1ccc(/C=N/NC(=O)c2ccc(-n3cc(-c4ccccc4)nn3)cc2)cc1OC`, the growth was 98.3% in the assay with T-47D breast; 92.9% in the assay on BT-549 breast; 98.4% with MDA-MB-435 melanoma; 116% in the assay on SW-620 colon; 75.3% with MCF7 breast; 92.7% in the assay on HCT-116 colon. Moreover, the growth was 113% with HCC-2998 colon and 104% in the assay on KM12 colon.
Take `CCCC/C(CC)=N\NS(=O)(=O)c1ccc([N+](=O)[O-])cc1`: the growth in the assay on T-47D breast is 95.3%; in the assay with BT-549 breast, 114%; in the assay on MDA-MB-435 melanoma it was 107%; in the assay with SW-620 colon, 106%; in the assay with MCF7 breast, 102%; in the assay with HCT-116 colon it was 99.6%. In addition, the growth with HCC-2998 colon was 107%; in the assay with KM12 colon it was 98.6%.
As for `O=C(/C=C/c1cccs1)Nc1ncc(Cc2ccccc2F)s1`, the growth is 23.8% in the assay on T-47D breast; 52.3% in the assay with BT-549 breast; -64.4% (active) in the assay on MDA-MB-435 melanoma; 24.5% in the assay on SW-620 colon; 17.1% in the assay with MCF7 breast; 28.6% in the assay with HCT-116 colon. Besides, the growth in the assay with HCC-2998 colon is 44.4%; in the assay on KM12 colon it was 16.7%.
Regarding `COC(=O)[C@]1(C)CCC[C@]2(C)[C@H]3C[C@H]4C(C(C)C)=C[C@]3(CC[C@H]21)[C@@H]1C(=O)CC[C@H](OCCC#N)[C@@H]14`, the growth with T-47D breast is 66.4%; in the assay with BT-549 breast, 87.5%; in the assay with MDA-MB-435 melanoma it was 84.9%; in the assay with SW-620 colon it was 86.4%; in the assay on MCF7 breast, 59.5%; with HCT-116 colon, 77.6%. The growth is 96.4% in the assay on HCC-2998 colon and 82% in the assay on KM12 colon.
As to `O=C(O)CCCN1C(=O)/C(=C/c2cn(-c3ccccc3)nc2-c2ccc([N+](=O)[O-])cc2)SC1=S`, the growth is 61.6% with T-47D breast; 55.1% in the assay with BT-549 breast; 48.6% with MDA-MB-435 melanoma; 65.7% in the assay with SW-620 colon; 52.3% with MCF7 breast; 36.9% with HCT-116 colon. Moreover, the values for the growth in the assay with HCC-2998 colon and with KM12 colon were 64.6% and 54.1%, respectively.
In the case of `COc1cc2cc(NCc3cccc(Cl)c3)nc(C)c2cc1OC`, the growth in the assay with T-47D breast is 52.7%; in the assay on BT-549 breast, 23.1%; in the assay on MDA-MB-435 melanoma, 4.19% (active); in the assay on SW-620 colon, 17%; with MCF7 breast it was 55.4%; with HCT-116 colon it was 8.02% (active). The growth in the assay with HCC-2998 colon was 38.9%; in the assay on KM12 colon it was 38.8%.
Regarding `Cc1cccc(/C=C/c2c(C(=O)/C=C/c3ccccc3)c(C)nc3ccccc23)c1`, the growth with T-47D breast was -4.51% (active); in the assay on BT-549 breast it was 2.21% (active); in the assay with MDA-MB-435 melanoma it was -66% (active); with SW-620 colon, -14% (active); in the assay on MCF7 breast it was 3.87% (active); in the assay with HCT-116 colon, -56.3% (active). Moreover, the growth was -84.5% (active) in the assay on HCC-2998 colon and -52.7% (active) in the assay with KM12 colon.
Take `O=C1/C(=C\c2ccc3nccnc3c2)SC(=S)N1CCc1ccc(O)cc1`: the growth in the assay with T-47D breast was 50.4%; with BT-549 breast, 96.5%; with MDA-MB-435 melanoma it was 93.2%; in the assay on SW-620 colon, 98.2%; in the assay with MCF7 breast it was 41.9%; in the assay on HCT-116 colon, 94.8%. In addition, the growth was 117% with HCC-2998 colon and 52.1% in the assay on KM12 colon.
For `CCc1ncnc2c1ccn2C(C)c1ccc(OC)c(F)c1` (stereo not given), the growth in the assay with T-47D breast was 36.1%; in the assay with BT-549 breast, 52.4%; in the assay with MDA-MB-435 melanoma, 6.71% (active); in the assay on SW-620 colon, 27.7%; in the assay with MCF7 breast, 33.4%; in the assay on HCT-116 colon, 18.8%. The growth is 56.6% in the assay with HCC-2998 colon and 27.8% in the assay with KM12 colon.

The record behind these values is PubChem BioAssay (NCI).
